Measured values published in PubChem BioAssay (NCATS).
Activity calls are given as the source filed them. Calls come from the whole dose curve; as a rule, active = well fitted curve in the direction sought with a large enough effect; inactive = no such curve, though single readings can be large or run the other way.

Each compound was assayed against Alpha-galactosidase A (Homo sapiens) (UniProt P06280) (assay: Counterscreen for Glucocerebrosidase Inhibitors: qHTS Assay for Human alpha-Galactosidase at pH 4.5 (AID 992)). Conditions: purified enzyme, fluorogenic substrate; series mostly up to 76.9 µM.
Alpha-galactosidase A (Homo sapiens), sequence (P06280 whole entry, looked up): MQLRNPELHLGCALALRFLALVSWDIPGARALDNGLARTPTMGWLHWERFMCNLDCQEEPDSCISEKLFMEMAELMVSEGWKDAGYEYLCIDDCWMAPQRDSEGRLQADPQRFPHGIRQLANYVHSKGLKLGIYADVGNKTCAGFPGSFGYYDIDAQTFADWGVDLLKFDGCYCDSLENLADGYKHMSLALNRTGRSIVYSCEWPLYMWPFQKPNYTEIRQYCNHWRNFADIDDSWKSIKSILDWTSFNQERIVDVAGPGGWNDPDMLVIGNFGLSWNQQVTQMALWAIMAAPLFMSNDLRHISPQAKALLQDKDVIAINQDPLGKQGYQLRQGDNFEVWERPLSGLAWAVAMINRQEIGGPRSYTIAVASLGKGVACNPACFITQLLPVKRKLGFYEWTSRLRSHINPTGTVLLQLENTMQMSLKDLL
How it was run: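 Fluorogenic 1536-well qHTS at pH 4.5 (citrate, Tween-20): 2 nM enzyme, 80 uM 4-MU-alpha-galactoside, 20 min room temperature, NaOH/glycine stop. Titration 0.7 nM to 77 uM, data normalized to no-enzyme and full-activity controls, Hill-fitted AC50.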
`N=C(N)SCCN` was tested, and the outcome was “inactive”. With `NC(N)=[N+]1CCc2ccccc2C1` the outcome was “inactive”. With `O=C(O)Cc1ccc(O)c(O)c1` the outcome was “inactive”. For `CC(=O)N[C@@H](Cc1c[nH]c2ccccc12)C(=O)OCc1cc(C(F)(F)F)cc(C(F)(F)F)c1`, the outcome was “inactive”. `CC(C)Cn1c(=O)n(C)c(=O)c2[nH]cnc21` was tested, and the outcome was “inactive”. `CC(N)=O` was tested, and the outcome was “inactive”. `COc1ccc2c(c1)c(CC(=O)O)c(C)n2Cc1ccc(Cl)cc1` was tested, and the outcome was “inactive”. For `CC[N+](CC)(CC)CC(=O)Nc1c(C)cccc1C`, the outcome was “inactive”. With `Cc1nc2c(OCc3ccccc3)cccn2c1CC#N` the outcome was “inactive”. For `N[C@@H](CS(=O)O)C(=O)O`, the outcome was “inactive”. For `N[C@H](C(=O)O)c1cc(O)cc(O)c1`, the outcome was “inactive”. For `CCCCCCCCCCC/C=C\C(C)(C)/C=C\CCCC(=O)O`, the outcome was “inactive”. In the case of `Cc1ccc([N+](=O)[O-])cc1S(=O)(=O)N(C)C`, the outcome was “inactive”. With `CCCn1c(=O)c2[nH]c(C3CCCC3)nc2n(CCC)c1=O` the outcome was “inactive”. For `N=C(N)c1ccc(N)cc1`, the outcome was “inactive”. With `CCSC(=N)N` the outcome was “inactive”. `Nc1ccc(-c2nc3ccc(-c4nc5ccc(N)cc5[nH]4)cc3[nH]2)cc1` was tested, and the outcome was “inactive”. With `COc1ccc(-c2ccc(N)[n+](CCCC(=O)O)n2)cc1` the outcome was “inactive”. With `CCn1c(=O)[nH]c2cc(Cl)c(Cl)cc21` the outcome was “inactive”. In the case of `CCCCCCN(CCCCCC)C(=O)Cc1c(-c2ccc(F)cc2)[nH]c2ccccc12`, the outcome was “inactive”. With `Cc1nc(N=Nc2ccc(S(=O)(=O)O)cc2S(=O)(=O)O)c(COP(=O)(O)O)c(C=O)c1O` the outcome was “inactive”. For `O=C(O)c1ccccc1Nc1ccccc1`, the outcome was “inactive”. For `NS(=O)(=O)c1cccc2c1c([N+](=O)[O-])cc1nc(O)c(O)nc12`, the outcome was “inactive”.
